Data as given in the supplement of paper PMC13380429.

Tested on: Vero E6 infected with SARS-CoV-2
Assay: inhibition of SARS-CoV-2 cytopathic effect; higher = more antiviral protection, active = above 15
Settings: 48 h

Measured: inhibition of SARS-CoV-2 cytopathic effect

CCN(CC)C(=O)/C(C#N)=C/c1cc(O)c(O)c([N+](=O)[O-])c1 [entacapone]
inactive: 1 nM -0.37% | 8.33 nM -1.7% | 100 nM -1.61% | 833.33 nM -2.41% | 10000 nM -0.4%

C1=N/C2=N/c3ccc(OCCN4CCCC4)c(c3)COC/C=C/COCc3cccc(c3)C(=C1)N2 [pacritinib]
inactive: 1 nM -0.44% | 8.33 nM 0.71% | 100 nM 0.95% | 833.33 nM 0.27% | 10000 nM -15%

CC1(C)CCC(C)(C)c2cc(C3(c4ccc5cc(C(=O)O)ccc5c4)SCCS3)ccc21
inactive: 1 nM -0.61% | 8.33 nM 2.69% | 100 nM 1.81% | 833.33 nM 1.35% | 10000 nM 2.66%

CC(=O)C1=C(O)C=C2Oc3c(C(C)=O)c(O)c(C)c(O)c3C2(C)C1=O (stereo not drawn) [usniacin-(+)]
inactive: 1 nM 3.22% | 8.33 nM 2.31% | 100 nM 0.43% | 833.33 nM -1.14% | 10000 nM -4.03%

O=C(O)Cn1c(C(=O)Nc2nc(-c3ccccc3Cl)cs2)cc2ccccc21
inactive: 1 nM 0.3% | 8.33 nM -0.21% | 100 nM 0.61% | 833.33 nM -0.36% | 10000 nM -0.66%

O=C1NC(=O)/C(=C/c2cccc(C(F)(F)F)c2)S1
inactive: 1 nM 0.25% | 8.33 nM 2.25% | 100 nM 1.98% | 833.33 nM -0.59% | 10000 nM -1.22%

CC1(C)S[C@@H]2[C@H](NC(=O)[C@H](NC(=O)N3CCNC3=O)c3ccccc3)C(=O)N2[C@H]1C(=O)O [azlocillin]
inactive: 1 nM -1.64% | 8.33 nM -1.64% | 100 nM 1.05% | 833.33 nM -1.76% | 10000 nM -1.54%

Cn1c(=O)[nH]c2ncn(C)c2c1=O [paraxanthine]
inactive: 1 nM 1.63% | 8.33 nM 1.68% | 100 nM 0.01% | 833.33 nM 2.99% | 10000 nM -0.26%

CCC[C@H](NC(=O)[C@@H]1[C@H]2CCC[C@H]2CN1C(=O)[C@@H](NC(=O)[C@@H](NC(=O)c1cnccn1)C1CCCCC1)C(C)(C)C)C(=O)C(=O)NC1CC1 [telaprevir]
inactive: 1 nM 0.02% | 8.33 nM -0.75% | 100 nM 0.71% | 833.33 nM 5.12% | 10000 nM -2.66%

CN1CCN(c2ccc3nc(-c4c(N)c5c(F)cccc5[nH]c4=O)[nH]c3c2)CC1 [dovitinib]
inactive: 1 nM 1.8% | 8.33 nM 0.97% | 100 nM 0.34% | 833.33 nM -1.8% | 10000 nM -0.5%
